# Results published in ChEMBL document CHEMBL1201862, “PubChem BioAssay data set” (2004).
# Only a part of the results of these assays is listed, not drawn at random.
# Biological target: Pyruvate kinase PKM (Homo sapiens) (UniProt P14618)
# Test: Confirmation Concentration-Response Assay for Activators of Human Muscle isoform 2 Pyruvate Kinase: for Probe SAR.
# Type: functional
# Chain of Pyruvate kinase PKM (Homo sapiens) (P14618 2-531 limits assumed): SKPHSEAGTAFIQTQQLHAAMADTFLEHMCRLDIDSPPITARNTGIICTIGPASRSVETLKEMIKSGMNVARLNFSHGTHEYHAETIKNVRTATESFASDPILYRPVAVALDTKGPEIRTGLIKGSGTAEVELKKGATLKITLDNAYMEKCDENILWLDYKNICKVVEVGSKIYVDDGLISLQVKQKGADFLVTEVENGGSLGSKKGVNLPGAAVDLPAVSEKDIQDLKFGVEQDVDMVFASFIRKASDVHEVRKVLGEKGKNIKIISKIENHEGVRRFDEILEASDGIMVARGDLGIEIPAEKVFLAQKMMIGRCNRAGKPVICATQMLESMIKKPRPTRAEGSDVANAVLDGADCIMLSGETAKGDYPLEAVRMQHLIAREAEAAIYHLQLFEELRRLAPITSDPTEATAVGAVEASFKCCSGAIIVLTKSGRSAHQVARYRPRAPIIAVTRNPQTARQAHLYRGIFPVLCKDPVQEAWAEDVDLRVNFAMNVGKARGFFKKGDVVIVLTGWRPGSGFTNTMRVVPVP
compound,measurement,value
C[N+](C)(C)c1cccc(S(=O)(=O)N2CCCN(S(=O)(=O)c3ccc4c(c3)OCCO4)CC2)c1,Potency,16.3 µM (active)
